In PubChem BioAssay AID488890 (Southern Research Specialized Biocontainment Screening …, 2010):
In all, about 320,000 compounds went through this assay and about 1,300 (0.41%) were called active. Roughly 3% stayed inconclusive and do not appear here. The rule behind the calls is not given here. Only a sample is shown. Potency and affinity values are given separately.

Experiment: growth inhibition of non-replicating M. tuberculosis (AID 488890);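 note: plate controls were DMSO cells for no effect and high antibiotic wells for full effect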
Details: Mycobacterium tuberculosis non-replicating, at 25 µM, stronger effect = higher value

Compared with CC1(C)Cc2nc3sc(C(N)=O)c(N)c3cc2CO1, Cc1cc(C)c2ccc(N)nc2c1O is higher in inhibition: -3.96% for the first, 41.3% for the second.

Going from O=C(CCC1CCCC1)NCCCNC(=O)CCC1CCCC1 to Cc1cc(C)cc(NC(=O)C2C3C=CC4(O3)C2C(=O)N(CCCN2CCCCC2)C4C(=O)NC2CCCCC2)c1 (stereo not given), the inhibition falls from 72.8% to 8.2%.

First: Cc1nc([N+](=O)[O-])c(Sc2nc3ccccc3n2C)n1Cc1ccccc1
Second: Cc1onc(-c2ccccc2Cl)c1C(=O)O/N=C(\N)c1ccccc1
The inhibition of the first is higher: 70.5% for the first, 10.2% for the second.

Compared with C=C(C)C(=O)Nc1cccc(C2=NOC3(C2)C[C@H](C(N)=O)N(C(=O)CC#N)C3)c1 (stereo not given in full), CC(=O)Nc1cccc(-c2nc3ccccc3o2)c1 is higher in inhibition: -3.19% for the first, 8.44% for the second.

Compared with CCCCCCCCn1cc(C(C)=O)c(=O)[nH]c1=O, CCCCCCCCCn1cc(C(C)=O)c(=O)[nH]c1=O is lower in inhibition: 79.8% for the first, 71.1% for the second.

Compared with COc1ccc(-n2nc(C(=O)NCC(=O)O)c3ccccc3c2=O)cc1, COc1ccc(-n2nc3c(c2NC(=O)c2ccco2)CS(=O)(=O)C3)cc1 is higher in inhibition: -2.99% for the first, 3.65% for the second.

First: COc1ccc(NC(=O)Nc2cccc(NC(C)=O)c2)c(OC)c1
Second: COc1ccc(-c2cc3cccc(OC)c3oc2=O)cc1
The inhibition of the first is lower: 15.4% for the first, 24.1% for the second.

Going from COCCNc1nnc(SCC(=O)NNC(=O)c2ccccc2)s1 to O=C(NNC(=O)c1ccc([N+](=O)[O-])o1)c1ccccc1, the inhibition rises from -9.33% to 70%.

Compared with COc1ccc(/C=C2/C(=O)N(c3ccccc3)N=C2C)cc1, CC(=O)Oc1ccc(/C=C2/C(=O)N(c3ccccc3)N=C2C)cc1 is higher in inhibition: 0.19% for the first, 32.7% for the second.

Compared with C(=N\N=C\c1ccccc1)/c1ccccc1, C(=N\N1CCN(Cc2ccccc2)CC1)/c1ccc(-c2ccccc2)cc1 is higher in inhibition: 9.87% for the first, 43% for the second.

Going from CCc1nn(CCCC(=O)N2CCC(C)CC2)c(=O)c2cc3occc3n12 to NC(=O)C1CCN(C(=O)c2ccc(-c3ccccc3Cl)o2)CC1, the inhibition falls from 2.85% to -8.98%.

Going from NS(=O)(=O)c1ccc(CNC(=O)c2cnccn2)cc1 to O=C(NCc1ccc(Cl)cc1)c1cnccn1, the inhibition rises from -8.46% to 68.3%.

Going from COc1ccc(CNC(=O)c2cnccn2)cc1 to O=C(NCc1ccncc1)c1cnccn1, the inhibition falls from 66.2% to -7.93%.

Compared with CSc1ccc(NC(=O)NCCCN2CCN(c3ccccc3F)CC2)cc1, O=C(CN1CCN(S(=O)(=O)c2ccccc2F)CC1)Nc1ccccc1C(=O)c1ccccc1 is lower in inhibition: 50.5% for the first, 27.9% for the second.

Going from Cc1cc(OC(=O)c2ccc(S(=O)(=O)N3CCCCC3)cc2)c([N+](=O)[O-])c(=O)[nH]1 to Cc1cc(C)c(C)c(S(=O)(=O)Nc2ccc(C(=O)N3CCCC3)cc2)c1C, the inhibition rises from -2.75% to 5.64%.

First: Cc1cc(C(=O)OCC(=O)Nc2cc(Cl)ccc2C)c(C)o1
Second: O=C(CNC(=O)N1CC(=O)Nc2ccccc21)Nc1cc(Cl)ccc1Cl
The inhibition of the first is lower: 0.98% for the first, 5.7% for the second.

First: O=C(NCc1ccco1)c1ccc(NS(=O)(=O)c2cccc(F)c2)cc1
Second: O=C(NCCCNC(=O)c1ccco1)c1ccc(F)cc1
The inhibition of the first is higher: 29.2% for the first, -2.4% for the second.

First: CC(C)COc1ccc(C(=O)Nc2ccc(N3CCOCC3)cc2N2CCOCC2)cc1
Second: COc1ccc(-c2sc3ccc(N4CCOCC4)cc3c2C#Cc2ccsc2)cc1
The inhibition of the first is higher: 43% for the first, 36.8% for the second.

Going from COc1cccc2cc(-c3nnc(-c4ccccc4)o3)c(=O)oc12 to COc1cccc2cc(-c3ccccc3)c(=O)oc12, the inhibition falls from 79.1% to 54.4%.

Going from O=c1oc2c(O)cccc2cc1-c1nc2ccccc2[nH]1 to CC(=O)Nc1ccc(-c2nc3ccccc3c(=O)o2)cc1, the inhibition rises from 7.2% to 68.8%.

Going from O=C(CNS(=O)(=O)c1ccc(Cl)c(C(F)(F)F)c1)NC1CCCCC1 to O=C(O)c1ccccc1C(=O)Nc1ccc(S(=O)(=O)NC2CCCCC2)cc1, the inhibition falls from 20.4% to -4.02%.

Going from N#CCSc1nnc(Cc2ccc3c(c2)OCO3)o1 to CC(=O)CSc1nnc(Cc2ccc3c(c2)OCO3)o1, the inhibition falls from 73.3% to 73.1%.

Going from Cn1nc(-c2ccccc2)c(COC(=O)c2cccc(Cl)c2)c1S(=O)(=O)c1ccccc1 to O=C(Nc1cccc(-c2nc3ccccc3c(=O)o2)c1)c1ccccc1, the inhibition rises from -7.33% to 60.9%.

Going from CCC(CC)C(=O)Nc1cccc(-c2nc3ccccc3o2)c1 to CC(C)C(=O)Nc1cccc(-c2nc3ccccc3o2)c1, the inhibition rises from -1.13% to 9.28%.

First: CCCC(=O)Nc1cccc(-c2nc3ccccc3o2)c1
Second: CCCC(=O)Nc1cccc(-c2nc3cc(C)c(C)cc3o2)c1
The inhibition of the first is higher: -1.01% for the first, -4.03% for the second.

First: O=C(Nc1ccc2nc(-c3ccccc3)oc2c1)c1ccco1
Second: O=C(Nc1ccccn1)c1ccco1
The inhibition of the first is lower: -0.45% for the first, 2.01% for the second.

Compared with O=P(Oc1ccccc1)(Oc1ccccc1)C(O)c1ccc(Cl)cc1 (stereo not given), O=C(N/N=C(\c1ccccc1)c1cccnc1)c1ccc(O)cc1 is higher in inhibition: -12% for the first, -6.44% for the second.

Compared with COc1cccc(CN2CCNC(=O)C2CC(=O)NC2Cc3ccccc3C2)c1 (stereo not given), COc1ccc(NC(=S)N2CCNC(=O)C2CC(=O)Nc2cccc(Cl)c2C)cc1 (stereo not given) is higher in inhibition: -15.6% for the first, 51.6% for the second.

Going from COc1ccc(C(=O)/C=C\N2CCOCC2)cc1 to COc1ccc(C(=O)NNC(=O)c2ccccn2)cc1, the inhibition rises from 10.4% to 12.8%.

First: COCCNC(=S)N1CCC(NC(=O)Nc2ccc(C)cc2)CC1
Second: CC(=O)Nc1ccc(N=Nc2c(C)[nH]n(C(N)=S)c2=O)cc1
The inhibition of the first is higher: -2% for the first, -7.76% for the second.

First: O=C(c1ccc([N+](=O)[O-])cc1)N1CCSC1c1ccc(Cl)cc1 (stereo not given)
Second: CC(=O)N1N=C(c2ccc(Cl)cc2)CC1c1ccc([N+](=O)[O-])cc1 (stereo not given)
The inhibition of the first is higher: 6.9% for the first, -10.2% for the second.

First: COc1ccccc1CNC(=O)CCCn1nc(C)c2c(C)n(-c3ccccc3)nc2c1=O
Second: COc1cc(C(=O)N/N=C(\c2ccccc2)c2ccccn2)cc(OC)c1OC
The inhibition of the first is lower: 5.28% for the first, 43.4% for the second.

Going from CN1C(=O)N(C)C(c2ccccc2Cl)C2=C1CC(C)(C)CC2=O (stereo not given) to CC(=O)N1CCN(C(=O)c2ccc(-c3ccccc3Cl)o2)CC1, the inhibition rises from 1.21% to 5.06%.

Compared with O=C(O)c1ccc(N=N/C(=N\Nc2ccc(C(=O)O)cc2)c2ccccc2)cc1, Brc1ccc(N/N=C(/N=Nc2nn[nH]n2)c2ccccc2)cc1 is higher in inhibition: 29.9% for the first, 76.2% for the second.

First: CCOC(=O)c1nc(C)nc(Sc2n[nH]c(-c3cc(C(F)(F)F)cc(C(F)(F)F)c3)n2)c1C
Second: Cc1cc(Cl)c(S(=O)(=O)N2CCN(c3cccc(C)c3C)CC2)cc1OCC(N)=O
The inhibition of the first is higher: 46.5% for the first, 6.33% for the second.

Compared with CCC(C)C(NC(=O)c1ccccc1NC(=O)c1ccc(OC)cc1)C(=O)NCCCn1ccnc1 (stereo not given), COc1ccc(C(=O)NCCNC(=O)c2ccccn2)cc1 is lower in inhibition: 7.04% for the first, -3.54% for the second.

Going from CC1(N(O)/C=C2\C=CC=CC2=O)CCCCC1=O (stereo not given) to CC(C)c1ccccc1NC(=O)c1ccccc1NC(=O)C1CCCCC1, the inhibition falls from 3.64% to -1.84%.

Going from C/C(=N\OC(=O)c1c(-c2c(F)cccc2Cl)noc1C)c1nccs1 to Cc1onc(-c2c(Cl)cccc2Cl)c1C(=O)O/N=C(\C#N)c1c(Cl)cccc1Cl, the inhibition rises from 4.04% to 4.59%.

First: Cc1onc(-c2cccc(Cl)c2Cl)c1C(=O)O/N=C(\N)c1ccc([N+](=O)[O-])o1
Second: Cc1cccnc1NC(=O)c1ccc([N+](=O)[O-])o1
The inhibition of the first is lower: 60% for the first, 70.2% for the second.

Going from O=C(O)c1cccc2c1C(=O)c1ccc(-c3ccc(OC(F)(F)F)cc3)cc1S2(=O)=O to COc1cccc(C2C(C(=O)OC(C)C)=C(C)N=c3s/c(=C\c4ccc(C(=O)O)cc4)c(=O)n32)c1 (stereo not given), the inhibition falls from -2.64% to -6.22%.

Compared with O=[N+]([O-])c1cc(/C=N/OCc2c(Cl)cccc2Cl)ccc1N1CCOCC1, O=[N+]([O-])c1ccc2nonc2c1Nc1cccc(F)c1 is higher in inhibition: 22.5% for the first, 32.1% for the second.

First: CCOC(=O)N1CCN(c2ccc(Cl)c(Cl)c2)CC1
Second: COC(=O)N1CCN(c2ccc(Cl)c(Cl)c2)CC1
The inhibition of the first is higher: 75.6% for the first, 39% for the second.

Compared with COC(=O)c1[nH]c2ccc(C)cc2c1NC(=O)C1=COCCO1, Cc1ccc(CNC(=O)Cn2nnc(C(=O)Nc3cccc(C)c3C)c2N)cc1 is lower in inhibition: 2.53% for the first, -3.98% for the second.

Going from O=C(c1cccc([N+](=O)[O-])c1)c1ccccn1 to C/C(=N/NC(=O)CNC(=O)c1ccccn1)c1cccc([N+](=O)[O-])c1, the inhibition falls from 2.21% to -4.01%.

Going from COc1cccc(C(=O)NCCNC(=O)c2ccccn2)c1 to O=C(NCC(=O)N1CCN(c2ccccn2)CC1)c1ccc(Br)o1, the inhibition rises from -10.9% to -3.21%.

Compared with O=C(N/N=C(\c1ccccc1)c1cccnc1)c1cc(O)ccc1O, Cc1ccc(COC(=O)NCc2cccnc2)cc1 is lower in inhibition: 30.3% for the first, 4.06% for the second.

Going from COc1ccc(C)cc1-n1nnnc1SCC(=O)Nc1cccnc1Cl to O=C1CN(C(=O)CSc2nnnn2-c2ccc(Cl)cc2)c2ccccc2N1, the inhibition rises from 17.6% to 20.5%.

Compared with COc1cc(C(=O)N2CCN(C(=O)c3ccccc3)CC2)cc(OC)c1OC, COc1ccccc1N1CCN(C(=O)c2sc3nc(-c4ccc(F)cc4)cn3c2C)CC1 is higher in inhibition: -17.1% for the first, 40.2% for the second.

Compared with O=C(CCCN1CCC(c2ccccc2)C1)c1ccc2c(c1)OCCO2 (stereo not given), Cc1ccccc1CNC(=O)C(=O)NCC1OCCCN1S(=O)(=O)c1ccc(F)cc1C (stereo not given) is higher in inhibition: 12.3% for the first, 16.5% for the second.

First: CC(/C=N/N1CCN(c2ccc(C)cc2)CC1)=C\c1ccccc1
Second: O=C(Cn1nc(Cc2cccnc2)c2ccccc2c1=O)N1CCN(c2ccccn2)CC1
The inhibition of the first is higher: 10.7% for the first, 2.03% for the second.

First: CC(C)OP(=O)(OC(C)C)C(Nc1ccccn1)c1ccc(F)cc1 (stereo not given)
Second: O=C(Nc1ncccn1)c1ccc([N+](=O)[O-])cc1
The inhibition of the first is lower: -0.14% for the first, 34% for the second.

First: O=C(Cn1cnc2c(nnn2Cc2ccc(Cl)cc2)c1=O)OCc1ccccc1
Second: CCN(CC)S(=O)(=O)c1ccc(N=Nc2c(C)[nH]n(C(N)=S)c2=O)cc1
The inhibition of the first is higher: -1.54% for the first, -7.96% for the second.

First: O=C(Nc1nccs1)C(Cl)(Cl)Cl
Second: CC(=N/O)/C(C)=N\NC(=O)c1ccccn1
The inhibition of the first is lower: 5.95% for the first, 33% for the second.

Going from Cc1cc(C)c2ccc(C(=O)O)nc2c1O to Cc1ccc([N+](=O)[O-])cc1N=Nc1c(C)[nH]n(C(N)=S)c1=O, the inhibition falls from 15.6% to -4.79%.

First: CC(OC(=O)C1CCN(S(=O)(=O)c2ccc(Cl)cc2)CC1)C(=O)NC1CCCCC1C (stereo not given)
Second: CC(=O)N(C)c1ccc(N=Nc2c(C)[nH]n(C(N)=S)c2=O)cc1
The inhibition of the first is higher: 17.7% for the first, -34.4% for the second.
